Test results published in article PMC5540273 (PLoS ONE, 2017).

How the values were obtained:
Conditions in all cases: concentration: 1 μM, replicates: in singlicate; n = 1
PIKFYVE = tested on: PIKFYVE
PIM1 = tested on: PIM1
PIM2 = tested on: PIM2
PIM3 = tested on: PIM3
PIP5K1A = tested on: PIP5K1A
PIP5K1C = tested on: PIP5K1C
PIP5K2B = tested on: PIP5K2B
PIP5K2C = tested on: T1, PIP5K2C
T1 construct: gene PIP4K2C

PKAC-alpha = tested on: T2, PKAC-alpha
T2 construct: gene PRKACA

PKAC-beta = tested on: T3, PKAC-beta
T3 construct: gene PRKACB

PKMYT1 = tested on: PKMYT1
PKN1 = tested on: PKN1
PKN2 = tested on: PKN2
PLK1 = tested on: PLK1
PLK2 = tested on: PLK2
PLK3 = tested on: PLK3
PLK4 = tested on: PLK4
PRKCD = tested on: PRKCD
PRKCE = tested on: PRKCE
PRKCH = tested on: PRKCH
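Further: KINOMEscan kinase panel screen.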

| Structure (SMILES) | %Inh (PIKFYVE) [%] | %Inh (PIM1) [%] | %Inh (PIM2) [%] | %Inh (PIM3) [%] | %Inh (PIP5K1A) [%] | %Inh (PIP5K1C) [%] | %Inh (PIP5K2B) [%] | %Inh (PIP5K2C) [%] | %Inh (PKAC-alpha) [%] | %Inh (PKAC-beta) [%] | %Inh (PKMYT1) [%] | %Inh (PKN1) [%] | %Inh (PKN2) [%] | %Inh (PLK1) [%] | %Inh (PLK2) [%] | %Inh (PLK3) [%] | %Inh (PLK4) [%] | %Inh (PRKCD) [%] | %Inh (PRKCE) [%] | %Inh (PRKCH) [%] |
| --- | --- | --- | --- | --- | --- | --- | --- | --- | --- | --- | --- | --- | --- | --- | --- | --- | --- | --- | --- | --- |
| O=C(NCCNc1ccnc(Nc2ccc(F)cc2)n1)c1cc2ccccc2s1 [GSK1379874] | 0 | 0 | 0 | 0 | 0 | 0 | 8 | 42 | 0 | 0 | 0 | 0 | 0 | 0 | 0 | 0 | 0 | 0 | 5 | 17 |
| Cc1nnc(-c2ccc3ncc(-c4ccc(S(C)=O)cc4)n3c2)o1 (centres unmarked) | 0 | 0 | 2 | 0 | 2 | 0 | 39 | 0 | 2 | 8 | 3 | 0 | 0 | 0 | 11 | 12 | 0 | 14 | 0 | 0 |
| Cn1cc(-c2ccc3c(c2)CCN3C(=O)Cc2ccccc2Cl)c2c(N)ncnc21 [GSK2608885] | 0 | 10 | 0 | 0 | 0 | 7 | 0 | 90.5 | 45 | 34 | 18 | 42 | 31 | 15 | 51 | 86 | 55 | 51 | 7 | 54 |
| NCC(NC(=O)c1cc(-c2cn[nH]c2)c(-c2ccnc3[nH]ccc23)s1)c1ccccc1.O=C(O)C(F)(F)F.O=C(O)C(F)(F)F (centres unmarked) [GSK1325775] | 0 | 39 | 16 | 41 | 50 | 80 | 71 | 49 | 98.7 | 98 | 0 | 52 | 66 | 14 | 5 | 14 | 29 | 99.8 | 98.7 | 95.1 |
| CCc1ccnc(/C=C/c2n[nH]c3cc(Sc4ccccc4C(=O)NC)ccc23)c1 | 0 | 0 | 0 | 0 | 5 | 0 | 27 | 0 | 0 | 0 | 0 | 9 | 0 | 0 | 0 | 0 | 83 | 9 | 12 | 0 |
| Nc1nc(-c2ccc3c(N)n[nH]c3c2)cc(N2CCCC2)n1 [GSK2227430] | 0 | 20 | 0 | 0 | 0 | 26 | 0 | 0 | 0 | 0 | 0 | 10 | 0 | 0 | 0 | 0 | 0 | 0 | 0 | 5 |
| CC(C)Oc1ccc2c(-c3ccnc(Nc4ccc(N5CCN(C)CC5)cc4)n3)cnn2n1 [GW696155] | 92.8 | 37 | 0 | 42 | 14 | 47 | 73 | 87 | 3 | 0 | 0 | 31 | 4 | 25 | 62 | 95.9 | 96.8 | 0 | 28 | 0 |
| O=c1cc(N2CCOCC2)nc2n(Cc3cccc(F)c3)ccn12 [GSK2297430] | 0 | 11 | 0 | 0 | 0 | 21 | 21 | 0 | 12 | 12 | 0 | 20 | 0 | 1 | 0 | 0 | 0 | 2 | 3 | 31 |
| Cc1cccc(Cn2ccn3c(=O)cc(N4CCOCC4)nc23)c1 [GSK2297542] | 0 | 29 | 0 | 13 | 0 | 36 | 2 | 6 | 16 | 1 | 16 | 0 | 0 | 14 | 0 | 0 | 0 | 9 | 2 | 31 |
| NS(=O)(=O)c1cccc(-c2ccc3ncc(N4CCOCC4)nc3c2)c1 [GSK1535721] | 11 | 14 | 0 | 0 | 0 | 48 | 11 | 75 | 0 | 0 | 1 | 0 | 0 | 0 | 0 | 5 | 15 | 4 | 1 | 8 |
